# Results filed as inconclusive are left out. Activity calls are given as the source filed them. The call rests on the fitted dose curve; in most records, active means well fitted cell-killing curve with a large enough effect in the repeat runs; inconclusive means weak or mixed curves; inactive means flat fitted curve, though single readings scatter.
# Assay: qHTS RealTime-Glo MT Cell Viability Assay in HepG2 cells - 8 hour (AID 1224873); further: nearly all actives have a fitted effect of over 55% in size
# Settings: RealTime-Glo luminescence; series mostly up to 76.8 µM; viability change, negative = cytotoxic: at the top concentration
# Description: National Center for Advancing Translational Sciences [NCATS]
# NIH Chemical Genomics Center [NCGC]
# U.S. Environmental Protection Agency [EPA]
# National Institutes of Environmental Health Sciences [NIEHS]
# National Toxicology Program [NTP]
# U.S. Food and Drug Administration [FDA]
# Measure of cell viability is critical in the cell-base assay. Analysis of cell viability is necessary for the characterization of cell responses to cytotoxic drugs and environmental stress. A RealTime-Glo MT Cell Viability Assay to monitor cell viability in real time of continues cell culture during 40 hours of compound treatment was used to screen Tox21 10K library compounds in HepG2 cells. The RealTime-Glo MT Cell Viability Assay is a nonlytic, homogeneous, bioluminescent method to measure cell viability in real time using a simple, plate-based method. The assay involves adding NanoLuc luciferase and a cell-permeant prosubstrate to cells in culture. Viable cells reduce the proprietary prosubstrate to generate a substrate for NanoLuc luciferase. This substrate diffuses from cells into the surrounding culture medium, where it is rapidly used by the NanoLuc Enzyme to produce a luminescent signal. The signal correlates with the number of viable cells, making the assay well suited for cytotoxicity studies.
# Tox21 Assay Protocol Summary:
# The mixture of HepG2 cell suspension and reagents were dispensed at 600cells/6 ul/well in 1536-well tissue culture treated black solid bottom plates using a Multidrop dispenser. After the assay plates were incubated at a 37 C/5% CO2 incubator for 5 hours, 23 nL of compounds dissolved in DMSO, positive and negative controls was transferred to the assay plate by a pintool work station. The plates were incubated at 37 C for 40 hours. The luminescence intensity were measured at 0h, 8h, 16h, 24h, 32h and 40h time points using ViewLux plate reader during compound treatment.
# On the % scale 0 is the no-effect control and ±100 the full control effect.
Structure (SMILES),outcome,"viability change, negative = cytotoxic"
C=C(C)C(=O)O[C@H]1C[C@@H]2CC[C@@]1(C)C2(C)C,inactive,
CCc1cccc(C)c1N,inactive,
CC1CCC(C(C)C)C(O)C1 (stereo not given),inactive,
c1ccc2c(c1)ccc1ccccc12,inactive,
ON=C1CCCCC1,inactive,
OCCOCCOCCO,inactive,
CSCCC=O,inactive,
C=C(C)C(=O)OCCOCCOCCOC(=O)C(=C)C,inactive,
CC(=O)OCC(=O)[C@@]12N=C(C)O[C@@H]1C[C@H]1[C@@H]3CCC4=CC(=O)C=C[C@]4(C)[C@H]3[C@@H](O)C[C@@]12C,inactive,
O=C(Oc1ccccc1)c1ccccc1,inactive,
CCCC(C)=O,inactive,
CCCCC(CC)COC(=O)C(C#N)=C(c1ccccc1)c1ccccc1 (stereo not given),inactive,
CCCCCCCCCCCCCCCO,inactive,
OCCOCCN1CCN(C2=Nc3ccccc3Sc3ccccc32)CC1,inactive,
Cc1cccnc1,inactive,
CN(C)CCC(c1ccc(Cl)cc1)c1ccccn1 (stereo not given),inactive,
O=c1[nH]nnc2ccccc12,inactive,
CCCCCCCC(=O)OC,inactive,
CN(C)CCOCCN(C)C,inactive,
CC(=O)CC(=O)Nc1ccccc1,inactive,

Structure (SMILES),outcome,"viability change, negative = cytotoxic"
N[C@@H](Cc1cc(I)c(Oc2cc(I)c(O)c(I)c2)c(I)c1)C(=O)O,inactive,
CC(C)CC(=O)CC(C)C,inactive,
CCCCCCCCCC,inactive,
CC(O)COCC(C)O (stereo not given),inactive,
c1ccc2scnc2c1,inactive,
CN(C)CCCN,inactive,
CCCSc1ccc2nc(NC(=O)OC)[nH]c2c1,inactive,
C=CCOC(=O)c1ccccc1C(=O)OCC=C,inactive,
CC(=O)c1ccccc1,inactive,
O=C(O)c1cc(O)c(O)c(O)c1,,-2.53% [at 35.3 µM] (inactive)
O=C(O)CCCCCCCCCCC(=O)O,inactive,
CC(c1cc2ccccc2s1)N(O)C(N)=O (stereo not given),inactive,
CCCCC(CC)COC(=O)CS (stereo not given),inactive,
C[C@H]1C[C@H]2[C@@H]3CCC4=CC(=O)C=C[C@]4(C)[C@@]3(F)[C@@H](O)C[C@]2(C)[C@@]1(O)C(=O)CO,inactive,
O=C(O)c1ccc2c(c1)C(=O)OC2=O,inactive,
CCC(O)OCCCOC (stereo not given),inactive,
C=C(C)C(=O)Nc1ccc(Cl)c(Cl)c1,inactive,
COc1ccc(NC(C)=O)cc1N,inactive,
O=C(O)CCCC[C@@H]1SC[C@@H]2NC(=O)N[C@@H]21,inactive,
O=C1CCC(N2C(=O)c3ccccc3C2=O)C(=O)N1 (stereo not given),inactive,

# — PubChem BioAssay (Tox21)
